Rows were chosen to be rich in hits. Some 12% of all compounds tested hit in one or more screens of this group.
SARS PLP yeast: blocks SARS-CoV papain-like protease in a yeast assay | hit rate 0.19% among 330,000 | S. cerevisiae expressing SARS-CoV PLpro, growth rescue | AID 485353 | Potency, µM (series often up to 32.9 µM), for the others: at the top dose activity, positive = growth rescue, actives largely listed as activators; calls by dose curve; further: 0% is about no effect; nearly all actives have a fitted effect of over 55% in size
AMA1 RON2 block: AMA1-RON2 (P. falciparum) interaction inhibition; Potency, µM (series often up to 58.2 µM), inactives show at the top dose activity change, negative = inhibition, actives largely listed as inhibitors; AID 720542; hit rate 0.2% among 360,000; AlphaScreen AMA1-biotinylated RON2 peptide binding;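 further: 0% = vehicle wells and -100% = peptide control; nearly all actives have a fitted effect of over 45% in size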
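AMA1 (3D7) with his tag at 25 nM final met compounds first, then biotinylated RON2 peptide at 25 nM; detection used donor plus acceptor beads, 10 µg/mL apiece, read by AlphaScreen after 30 min at room temperature.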
Pf growth 96h: inhibits malaria parasite growth, 96 h | P. falciparum luciferase reporter growth, 96 h | hit rate 6.9% among 320,000 | Potency, µM (titrated, usually from 28.7 µM), for the others: at the top dose activity change, negative = inhibition, hits mostly inhibitors; further: on the % scale 0 is the no-effect control and ±100 the full control effect
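Two parasite generations (96 h, 37 C, 5% CO2) of compound exposure in infected erythrocytes (0.05% parasitemia, 2% hematocrit). Luciferase-reporter P. falciparum; decreased luminescence indicates inhibited growth, aimed at apicoplast-acting delayed death.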
Pf growth 48h: inhibits P. falciparum growth in the first generation, 48 h; P. falciparum luciferase growth in erythrocytes, 48 h; Potency, µM (titrated, usually from 28.7 µM), inactives show at the top dose activity change, negative = inhibition, hits mostly inhibitors; hit rate 5.9% among 310,000; further: on the % scale 0 is the no-effect control and ±100 the full control effect
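Firefly luciferase activity from engineered P. falciparum reports growth; inhibitors lower the luminescent signal. Cultures contained 2% hematocrit erythrocytes at 0.1% final parasitemia.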
HCV inh: HCV inhibition; Huh7.5.1 HCVcc-Cre infection, luciferase reporter, 44 h; AID 651820; Potency, µM (series often up to 41.8 µM), for the others: at the highest dose activity change, negative = inhibition, most hits filed as inhibitors; hit rate 3.4% among 340,000; further: on the % scale 0 is the no-effect control and ±100 the full control effect
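HCVcc-Cre virus at an moi near 0.5 was added right after compound to cells cultured 4 h from seeding (1,000 cells/well). Luciferase activity was determined 44 h later, 15 min after substrate addition at RT.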
NS1 function inh: influenza NS1 inhibition; AID 2326; hit rate 0.4% among 270,000; Potency, µM (top dose mostly 46.1 µM), inactives show at the top dose activity, positive = more growth; calls by dose curve; further: actives are rising curves; nearly all actives have a fitted effect of over 50% in size
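OD600 was taken as the measure of yeast growth restored by compound in an NS1-expressing S. cerevisiae strain. Cells had been washed out of glucose medium and diluted 1:100 into galactose -URA medium, pH 6.0.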
An asterisk follows results filed as active; ? = inconclusive; . = no result given. Unless noted, the call rests on the fitted dose curve; in most records, active means well fitted curve in the direction sought with a large enough effect; inconclusive means small, poorly fitted or top-dose-only effect, or another doubt; inactive means no such curve, though single readings can be large; an effect the other way counts as inactive or inconclusive. Potency means the concentration at half of the fitted maximal effect.

SMILES | SARS PLP yeast | AMA1 RON2 block | Pf growth 96h | Pf growth 48h | HCV inh | NS1 function inh
O=C(NCC(c1ccco1)N1CCCC1)c1cn(-c2ccccc2)nc1-c1ccc(F)cc1 (stereo unspecified) | 3% | -16% | 8.3µM* | ? | ? | .
C#C[C@]1(O)CCC2C3CCC4=Cc5oncc5CC4(C)C3CCC21C (stereo partly specified) | . | -6% | . | . | -20% | .
Cc1cccc(N2CSC3=C(C#N)C(c4ccc(C)o4)CC(=O)N3C2)c1 (stereo unspecified) | 4% | . | 10µM* | 36% | . | 1.8µM*
Cc1ccc([C@H]2C[C@H](n3cc(C4CC4)nn3)[C@@H](O)CN2C(=O)C2CCCCC2)cc1 | . | -2% | . | . | . | .
Cc1cccc2cc(CN(CC(C)C)S(=O)(=O)c3ccccc3)c(=O)[nH]c12 | -1% | 4% | 13µM* | ? | ? | 17%
COc1ccc(F)cc1S(=O)(=O)NCC(=O)NCc1cc(=O)n(C)c(=O)n1C | 27% | 13% | 46% | 23% | 15% | 1%
Cc1c(N)cc[n+](CC(=O)c2ccccc2)c1C | -1% | -18% | -3% | -30% | 8.9µM* | 0%
Cc1nc(N)sc1-c1csc(Nc2cccc(C(=O)O)c2)n1 | 3% | 42% | 156% | 14% | 12% | 30%
Cc1cc(C)n2nc(C(=O)NNC(=O)c3ccccc3)nc2n1 | 2% | 93% | 3% | -23% | 28% | .
Cc1ccc(C(=O)Nc2ccc(S(=O)(=O)N3CCOCC3)cc2)cc1 | -1% | 0% | ? | ? | -5% | -4%
COc1ccc(S(=O)(=O)Nc2ccccc2C(=O)N2CCOCC2)cc1Cl | ? | 16% | -11% | 8% | 20% | 7%
C=CCn1c(SCC(=O)Nc2ccc3c(c2)OCCO3)nnc1-c1ccccn1 | -9% | -21% | 0% | 9% | -2% | -7%
Cc1cc(/C=N/n2cnnc2)c(C)n1-c1ccc(OCc2ccc(Cl)cc2Cl)cc1 | -36% | -24% | ? | . | 5.6µM* | -86%
CC(C)(C)c1ccc(O)c(CN(Cc2cc(C(C)(C)C)ccc2O)c2ccccc2)c1 | . | . | . | . | . | 3%
CCOC(=O)c1cnc2c(OC)cccc2c1Nc1ccc2c(c1)OCCO2 | 0% | -4% | ? | 2.3µM* | ? | -4%
Cc1cc(NC(=O)CSc2ccc3nnc(-c4cccs4)n3n2)no1 | 0% | 1% | 2.3µM* | . | -12% | -18%
CCCCNC(=O)CCNS(=O)(=O)c1ccc(Br)cc1 | -1% | 0% | 15% | 21% | 4% | 1%
Cc1ccc(S(=O)(=O)N2CCOC2CNC(=O)C(=O)NCc2ccncc2)cc1 (stereo unspecified) | -2% | -15% | 21% | -6% | ? | 2%
Cc1sc2nc(C3CC3)nc(N3CCN(C(=O)c4ccc(F)cc4)CC3)c2c1C | -9% | -16% | 3% | ? | ? | -2%
Cc1cc(F)ccc1NC(=O)CCc1ccc(S(=O)(=O)N2CCOCC2)cc1 | 0% | -5% | ? | ? | 0% | .
CSc1ccccc1NC(=O)C(=O)c1c[nH]c2ccccc12 | -2% | -8% | 99% | 160% | ? | .
Cc1ccc(NC(=O)COC(=O)C2CSC3(C)CCC(=O)N23)c(C)c1 (stereo unspecified) | 0% | -24% | -17% | -13% | 4% | .
CCOc1ccccc1N1C(=O)c2ccc(S(=O)(=O)c3ccc(C(=O)O)cc3)cc2C1=O | 11% | 20% | 0.17µM* | 20% | 4% | 8%
CCc1nc2c(OCC3CCCCC3)cccn2c1N(C)C(=O)c1ccc(C)cc1 | . | -2% | . | . | . | .
CCSc1ccc(-c2cccc([N+](=O)[O-])c2)nn1 | 0% | -23% | 62% | 134% | -9% | .
COc1ccc2[nH]c(=O)c(CN(Cc3ccc4c(c3)OCO4)C(C)=O)cc2c1 | -1% | 4% | ? | 6% | 7% | -4%
